Screening data deposited in PubChem by National Center for Advancing Translational Sciences (NCATS).
The list is not random: actives were taken first. Their share in the collection is about 12%.
Cycloheximide cs – counter-screen for Shiga toxin inhibitors: cycloheximide protein synthesis inhibition. cell reporter, cycloheximide protein synthesis inhibition counterscreen. max response, %. 12% of 300,000 active. AID 2314; in the data active = max response mostly above about 13%, no sharp cut-off; inactive = mostly below about 14%; also: read at 38.3 µM for the half of the compounds with a filed dose
Shiga toxin inh – blocks Shiga toxin action in Vero cells | 9.2% of 290,000 active | Vero cells, Shiga toxin protein synthesis inhibition reporter | inhibition, % at 38.7 µM; in the data active = inhibition mostly above about 28%, no sharp cut-off; inactive = mostly below about 43%
NS1 inh – influenza NS1 inhibition. Potency, µM (series often up to 46.1 µM). 0.4% of 270,000 active; also: actives are rising curves; nearly all actives have a fitted effect of over 50% in size
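OD600 was taken as the measure of yeast growth restored by compound in an NS1-expressing S. cerevisiae strain. Cells had been washed out of glucose medium and diluted 1:100 into galactose -URA medium, pH 6.0.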
SARS PLP yeast – blocks SARS-CoV papain-like protease in a yeast assay; S. cerevisiae expressing SARS-CoV PLpro, growth rescue; Potency, µM (highest dose often 32.9 µM), usual class: activators; 0.19% of 330,000 active; also: nearly all actives have a fitted effect of over 55% in size
Large screens that a line does not name were inactive. Unless noted, calls follow the shape of the full dose curve.

CCOC(=O)c1csc(NC(=O)c2ccc(N3C(=O)CCC3=O)cc2)n1	none (no result: NS1 inh)
C=CCn1c2ccccc2c2nnc(SCCCn3c(=O)[nH]c4ccccc43)nc21	none
NS(=O)(=O)c1ccc(CCNC(=O)c2ccc(Br)s2)cc1	none (no result: NS1 inh)
CC1=C(C)CC(C(=O)NCC(=O)c2ccccc2)C(C(=O)O)C1 (stereo not drawn)	Cycloheximide cs 40, Shiga toxin inh 70
CCOc1ccc(OCc2ccc(C(=O)Nc3ccc(Cl)cn3)o2)cc1	Shiga toxin inh 33.9 (no result: NS1 inh)
CCN(CC)Cc1c(-c2ccccc2)[nH]c2ccc(C)cc2c1=O	Cycloheximide cs 29, Shiga toxin inh 35
O=C(Nc1ccc(NC(=O)c2cccs2)cc1)c1cccs1	Cycloheximide cs 43, Shiga toxin inh 83
Cc1cccc(NC(=O)CNC(=O)c2cccs2)n1	none (no result: Cycloheximide cs, Shiga toxin inh, NS1 inh)
CCC1CCCCN1C(=O)CSc1nnc(-c2cccc(Cl)c2)o1 (stereo not drawn)	Cycloheximide cs 29, Shiga toxin inh 98
CC(C)[C@H](NC(=O)[C@@H]1Cc2ccccc2CN1)C(=O)Nc1ccc2c(c1)OCCO2	Cycloheximide cs 28, Shiga toxin inh 83
Nc1nc(NC(=O)Cc2ccccc2)nn1-c1ccccc1	none
N#Cc1c(-c2ccccc2)nc(SCC(=O)Nc2nnc(C(F)(F)F)s2)[nH]c1=O	none (no result: NS1 inh)
C/C(Cl)=C/Cc1c(C)[nH]c2c(ccc3ccccc32)c1=O	none
Cc1c(-c2nc(-c3ccc(C(C)(C)C)cc3)no2)n(C)oc1=O	Cycloheximide cs 60, Shiga toxin inh 161
O=C(Cn1nc(C(=O)O)c2ccccc2c1=O)Nc1ccc2c(c1)C(=O)c1ccccc1C2=O	Cycloheximide cs 23.9
O=C(NCc1ccccc1)c1ccc2c(c1)OCCO2	Cycloheximide cs 22.7
Cc1cc(C)c2c(CN3CCC(C)CC3)cc(=O)oc2c1	Cycloheximide cs 38, Shiga toxin inh 61
CCN(CC)C(=O)C(=O)Nc1ccc(F)c(Cl)c1	Cycloheximide cs 28.2, Shiga toxin inh 87.9
COc1ccc(C(=O)NC(=O)NC2(C(Cl)(Cl)Cl)OCCO2)cc1	Cycloheximide cs 51.5, Shiga toxin inh 76.0
O=C(c1ccc2oc(Cc3ccc(Cl)cc3)nc2c1)N1CCCCC1CCO (stereo not drawn)	none
COc1ccc(CNc2nc3ccc(C)cc3s2)c(OC)c1OC	Cycloheximide cs 15, Shiga toxin inh 41
O=C(NCc1ccc(F)cc1)C1CCN(C(=O)NCc2ccccc2)CC1	none
FC(F)(F)Oc1ccc(NC(=S)Nc2ccc(OC(F)(F)F)cc2)cc1	none
COc1cccc(C(=O)N/N=C(\CC(C)C)c2ccccc2)c1	Cycloheximide cs 22, Shiga toxin inh 55
COc1ccc(C(=O)NCCc2nnc3ccc(SCC(=O)NCc4ccc(F)cc4)nn23)cc1	none
Cc1ccccc1NC(=O)COC(=O)C1(C)CC1(Cl)Cl (stereo not drawn)	none
CCCNC(=O)COCc1cc(-c2ccc3c(c2)OCO3)on1	Cycloheximide cs 28.5, Shiga toxin inh 35.6
O=C1C=C(Nc2ccccc2O)c2ccccc2C1=O	Cycloheximide cs 17, Shiga toxin inh 84
Cc1ccc(-c2cc(=O)c3cc(Cl)ccc3[nH]2)cc1	Cycloheximide cs 26, Shiga toxin inh 39
CCOc1ccc(C(=O)Cn2cnc3ccccc3c2=O)cc1	Cycloheximide cs 57, Shiga toxin inh 117
CC(=O)OC1c2ccccc2C(=O)N1Cc1ccccc1 (stereo not drawn)	NS1 inh inconclusive
S=c1[nH]nc(-c2ccn[nH]2)n1-c1ccccc1Cl	Cycloheximide cs 28, Shiga toxin inh 72
Cc1cccc(-n2nc([N+](=O)[O-])c(=NC3CCN(Cc4ccccc4)CC3)n2O)c1	none
CC(C)CC1NC(=O)N(CC(=O)Nc2cc(F)ccc2F)C1=O (stereo not drawn)	none (no result: Cycloheximide cs, Shiga toxin inh, NS1 inh)
O=C1NC(c2cccs2)Nc2sc3c(c21)CCCC3 (stereo not drawn)	Cycloheximide cs 38.4, Shiga toxin inh 87.3
O=C(C1=C(O)/C(=C/c2ccc(O)cc2)CCC1)C(F)(F)F	Cycloheximide cs 30, Shiga toxin inh 44
O=C(Nc1ccccc1OC(F)F)c1ccc(S(=O)(=O)N2CCOCC2)cc1	none
Cc1ccc(C)c(OCC(=O)N2CCc3ccccc3C2)c1	Cycloheximide cs 13.2
Cn1ccc(C(=O)Nc2sc3c(c2C(N)=O)CCCCC3)n1	Cycloheximide cs 57, Shiga toxin inh 99, SARS PLP yeast inconclusive
COCCC(=O)N1CCC(Oc2ccc(C(=O)N3C[C@H]4CC[C@H]3C4)cc2)CC1	none
Cc1ccc(S(=O)(=O)Nc2cc(Br)cc3cccnc23)cc1	none (no result: NS1 inh, SARS PLP yeast)
N/C(=N\OC(=O)c1cccc2ccccc12)c1cccc([N+](=O)[O-])c1	none
Cc1ccc(SCC(=O)Nc2ccccc2C(=O)O)cc1	Cycloheximide cs 28.8, Shiga toxin inh 116.6
COc1ccc(-c2cc(-c3ccccc3)nc(Cl)n2)cc1OC	Cycloheximide cs 14
Cc1ccc(-c2ccc(SCC(=O)N3CCCc4ccccc43)nn2)cc1	Cycloheximide cs 23.8, Shiga toxin inh 52.4
Cc1ccnc(NC(=O)c2cccc(NC(=O)c3ccccc3C)c2)c1	none
O=C(COC(=O)CNS(=O)(=O)c1cccc(Br)c1)NC(=O)Nc1ccc2c(c1)OCCO2	Cycloheximide cs 35.2, Shiga toxin inh 63.0
COc1ccc(S(=O)(=O)N2CCOCC2)cc1NC(=O)COC(=O)c1ccc([N+](=O)[O-])s1	none (no result: Cycloheximide cs, Shiga toxin inh, NS1 inh)
O=C(COC(=O)CNC(=O)c1ccc(Cl)c([N+](=O)[O-])c1)NC(=O)CN1CCCC1=O	none (no result: Cycloheximide cs, Shiga toxin inh, NS1 inh)
O=C(Nc1ccc(Cl)cc1)c1ccc(Br)cc1F	Cycloheximide cs 44, Shiga toxin inh 86
Cc1cccc(Nc2ncc3c(n2)CC(C)CC3=O)c1 (stereo not drawn)	Cycloheximide cs 32.9, Shiga toxin inh 112.1
CC1CCN(C(=O)CSc2ccc(-c3ccc4c(c3)OCCO4)nn2)CC1	Cycloheximide cs 20.3
COc1ccc(C2=Nn3c(nnc3-c3ccc(OC)cc3OC)SC2)cc1	none (no result: NS1 inh, SARS PLP yeast)
Cc1cc(C(=O)CN2C(=O)NC3(CCCCC3)C2=O)c(C)n1C	Cycloheximide cs 38, Shiga toxin inh 45
CC(=O)N(CCc1ccccc1)Cc1cc2ccc(C)c(C)c2[nH]c1=O	none (no result: Shiga toxin inh)
COc1ccccc1C1Nc2ccccc2NC2=C1C(=O)CC(C)(C)C2 (stereo not drawn)	none
Cc1sccc1/C=N/NC(=O)c1ccco1	none
Cc1cccc(OCC(=O)Nc2ccc3oc(=O)ccc3c2)c1C	none
COc1ccc2nc(NC(=O)C34CC5CC(CC(NC(C)=O)(C5)C3)C4)sc2c1	Cycloheximide cs 49, Shiga toxin inh 45
O=C(CCN1CCOCC1)N1CCCC(Nc2cccc(F)c2)C1 (stereo not drawn)	none
CN(C)c1ccc(N=Cc2nc(-c3ccccc3)oc2OC(=O)c2ccccc2)cc1	Cycloheximide cs 34, Shiga toxin inh 34
Cc1ccc(S(=O)(=O)N2CCN(C(=O)CN3C(=O)NC4(CCCC4)C3=O)CC2)c(C)c1	none (no result: Cycloheximide cs, Shiga toxin inh, NS1 inh)
Cc1ccc(N(C(=O)CNC(=O)c2ccco2)C(C(=O)NC2CCCCC2)c2ccncc2)cc1F (stereo not drawn)	none
COc1ccc([C@H]2CC(=O)C=C(c3cc(OC)ccc3OC)C2)cc1	none (no result: Cycloheximide cs, Shiga toxin inh, NS1 inh)
